Measured values from article PMC7819943, “Rice protein-binding microarrays: a tool to detect cis-acting elements near promoter regions in rice”.
Over roughly 39,000 sequences, “fluorescence intensity (a.u.)” has its median near 4,300; the highest 2% begin near 39,000. This is one part of a sample in which the highest values are shown more often than they occur.

Molecular target: T1, OsSMF1 (Oryza sativa, UniProt Q6ZLB0 1-436)
T1 sequence: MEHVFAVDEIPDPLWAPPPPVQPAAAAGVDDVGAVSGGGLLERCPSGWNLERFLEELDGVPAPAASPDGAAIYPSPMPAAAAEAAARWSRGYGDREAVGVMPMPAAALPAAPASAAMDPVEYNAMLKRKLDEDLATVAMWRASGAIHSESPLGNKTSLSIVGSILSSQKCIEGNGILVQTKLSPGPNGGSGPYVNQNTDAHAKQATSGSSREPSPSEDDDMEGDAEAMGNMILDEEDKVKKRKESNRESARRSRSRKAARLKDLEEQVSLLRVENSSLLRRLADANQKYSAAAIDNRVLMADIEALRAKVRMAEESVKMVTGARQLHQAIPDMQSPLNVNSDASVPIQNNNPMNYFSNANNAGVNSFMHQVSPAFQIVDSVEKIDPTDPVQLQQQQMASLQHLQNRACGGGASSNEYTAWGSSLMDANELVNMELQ
Assay: protein-binding microarray (RPBM); PBS, 2% BSA, 51.3 ng/ul salmon testes DNA, 50 uM zinc acetate, 200 nM TF, 25 C, 1 h; high values mean tight binding
Details: protein: recombinant; tags: N-terminal polyhistidine and DsRed monomer fusion (pET32a); chain copies: 2; label: CyDye5-dUTP incorporated in the synthesized complementary strand; 3' TTTTT single-stranded linker to array surface; dsDNA, one strand shown
In short: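 In PBS with 2% BSA, salmon testes DNA and 50 µM zinc acetate, 200 nM protein was incubated on a custom Agilent array at 25 °C for 1 h and then washed off. The array had been made double-stranded by primer extension with Cy5-dUTP and blocked with 2% BSA. The proteins were transcription factors fused N-terminally to polyhistidine and DsRed, expressed in E. coli BL21-CodonPlus and purified on Ni–NTA. The binding signal is per-feature fluorescence intensity (arbitrary units) from an Axon 4000B scanner.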

| Sequence | binding signal |
| --- | --- |
| GCGCCCCATCCACGCGTCATGCATCCACGTCGGGGCTGCACGGAGTCACCTAGTGCAG | 11600 fluorescence intensity (a.u.) |
| TGATTTAAACATGTTATGTAAGGAGAGTTGGAGACAGATACGGAGTCACCTAGTGCAG | 22000 fluorescence intensity (a.u.) |
| TATGAACACATATGTAGCATACGCTTAAATAGACGAAGACCGGAGTCACCTAGTGCAG | 40500 fluorescence intensity (a.u.) |
| ACCAAACACCGCAAAATAAACAGTCATCCTCCGCACCGCGCGGAGTCACCTAGTGCAG | 4480 fluorescence intensity (a.u.) |
| AAACCATTCGCCCGATTTGATCCACATCACCACTTTGGTTCGGAGTCACCTAGTGCAG | 10400 fluorescence intensity (a.u.) |
| ATTCGTTATACTAGGTGACATCTCATCTAATATTTGTTTACGGAGTCACCTAGTGCAG | 4270 fluorescence intensity (a.u.) |
| GGCAACAACGGCCTCCACCGCCATCACTCCGGCACCCTCACGGAGTCACCTAGTGCAG | 52200 fluorescence intensity (a.u.) |
| CCATATCATATTACTCCTACATGTGTACTACATTTATATTCGGAGTCACCTAGTGCAG | 3720 fluorescence intensity (a.u.) |
| CCTTTTATCCGCTCTACGGACGCAGTCCACGTCAGCCGACCGGAGTCACCTAGTGCAG | 39200 fluorescence intensity (a.u.) |
| AAACATAACAATATTTTCAACATAAAACAAATAATGTTATCGGAGTCACCTAGTGCAG | 3530 fluorescence intensity (a.u.) |
| TAATTGTGATCAAAATTGTAACAAATGCACGGTCATTAAGCGGAGTCACCTAGTGCAG | 3320 fluorescence intensity (a.u.) |
| GACTGTACACATGAAGGAACATATGTGCTGAAATACTGTACGGAGTCACCTAGTGCAG | 26100 fluorescence intensity (a.u.) |
| AGAGCAAGACAAGATGGTTAGTTCTCACACTTCAGATTGTCGGAGTCACCTAGTGCAG | 41400 fluorescence intensity (a.u.) |
| CCCAATCCGAACGGGACAGCTGCCCACGTGCGACCCATGTCGGAGTCACCTAGTGCAG | 4920 fluorescence intensity (a.u.) |
| CCATATAGGAATTTAAAACTAACTAAAATTCGGAATAAACCGGAGTCACCTAGTGCAG | 3400 fluorescence intensity (a.u.) |
| GGCGGCACAGGTCGCCGTCGTCGCCACCGACGCGGCGTCGCGGAGTCACCTAGTGCAG | 3730 fluorescence intensity (a.u.) |
| ATAACAGCGGGCCTTACGTGTACATGATAGTATATAGTACCGGAGTCACCTAGTGCAG | 7000 fluorescence intensity (a.u.) |
| TGAAACGGAGGGAGTATTATTAATATCTTAAGATGGACGACGGAGTCACCTAGTGCAG | 6690 fluorescence intensity (a.u.) |
| TCCCCACATCACCCAACACGAGCTCACCACCACCACCACCCGGAGTCACCTAGTGCAG | 3500 fluorescence intensity (a.u.) |
| GTAGTCGTAATGTCATCGTCATCGACATCGATGTGTTGCTCGGAGTCACCTAGTGCAG | 4940 fluorescence intensity (a.u.) |
| CCTTTTCAATGTTCTTGTCATCACTGCTCGTGTCACCCGTCGGAGTCACCTAGTGCAG | 5650 fluorescence intensity (a.u.) |
| TATGGAGTTTACTATTCTCCTGATTATTACAAAATTTATACGGAGTCACCTAGTGCAG | 30000 fluorescence intensity (a.u.) |

| Sequence | binding signal |
| --- | --- |
| TATGGATGGGTTTTATTAATAGTCTACGTTTAATATTTATCGGAGTCACCTAGTGCAG | 4490 fluorescence intensity (a.u.) |
| TGACCTACTTGCACTTATAATTTATAGTATTATGATGTGTCGGAGTCACCTAGTGCAG | 3290 fluorescence intensity (a.u.) |
| ACATGTGTTCACGCGTGTGTATCTTCTACTCCCTCCGTTTCGGAGTCACCTAGTGCAG | 43200 fluorescence intensity (a.u.) |
| AGAGCGATCTGATCGACCGAGTTGTGTCATGCCGTACTACCGGAGTCACCTAGTGCAG | 4330 fluorescence intensity (a.u.) |
| GACTAACAAAATCGTTGAAACTTGCGAAGTTTCTTTTGATCGGAGTCACCTAGTGCAG | 64700 fluorescence intensity (a.u.) |
| CTCTCAAAATATTCGGATGTAATTTTAGTCGCACAAACATCGGAGTCACCTAGTGCAG | 39200 fluorescence intensity (a.u.) |
| TTTCTTAACTCGACACGCAATGTATTGTTATTTACGATTCCGGAGTCACCTAGTGCAG | 3740 fluorescence intensity (a.u.) |
| ACACTAATTTCAAGGTTGCTCGTGAGTCATAATCCTGACGCGGAGTCACCTAGTGCAG | 7720 fluorescence intensity (a.u.) |
| TTCCTCGCCAACGTAAGCCAATAACATTGTGACGCAATCTCGGAGTCACCTAGTGCAG | 5820 fluorescence intensity (a.u.) |
| ACTTGTCACTTGGTTCACACTAAGAGCACTTGACATATCTCGGAGTCACCTAGTGCAG | 17900 fluorescence intensity (a.u.) |
| CAGGCCAGAACAACTGCTCGGCCCGATAGGAGGGCCTACTCGGAGTCACCTAGTGCAG | 55800 fluorescence intensity (a.u.) |
| GTGGTGCTACAGTAAATATTTGCTAATGATAGATTAATTACGGAGTCACCTAGTGCAG | 7300 fluorescence intensity (a.u.) |
| AATATTTACATTACTAAATTAGTTTTATTAAATTAATAATCGGAGTCACCTAGTGCAG | 19800 fluorescence intensity (a.u.) |
| TCACCCCTGAGAAAGACACGTCTTTCTGGTTTAATCCATTCGGAGTCACCTAGTGCAG | 3620 fluorescence intensity (a.u.) |
| CACGGGGTGGTCGCGGGTCACAGTGACGGACGGTGCACGGCGGAGTCACCTAGTGCAG | 20200 fluorescence intensity (a.u.) |
| ACACTAGTAACAAAACTTGGCAATTTGGCATTTGGCATTTCGGAGTCACCTAGTGCAG | 3300 fluorescence intensity (a.u.) |
| GCTGAGCTGAGCTGATATGATCAACACAGTGCAGACTTGGCGGAGTCACCTAGTGCAG | 3710 fluorescence intensity (a.u.) |
| CGCCTTATCCTCCCGCCTTTTCACGTCCCGCCACGCCGACCGGAGTCACCTAGTGCAG | 4060 fluorescence intensity (a.u.) |
| TGTTTAATAATAAATTTAGTAACATCAATTTTACATGATTCGGAGTCACCTAGTGCAG | 46100 fluorescence intensity (a.u.) |
| ATTGAAGCCTATTTATTGGTAATACGTAATCTAGATTTGACGGAGTCACCTAGTGCAG | 3700 fluorescence intensity (a.u.) |
| TAGTTCTGAAGTCTGAAATCCTTGCGGTCCTTCACCGCCTCGGAGTCACCTAGTGCAG | 55000 fluorescence intensity (a.u.) |
